# From a collection of fitness landscapes (doi:10.1126/science.1257360)
# Over roughly 140,000 sequences, “enrichment ratio after two sorts for PhoP signalling” has its median near 0; the highest 2% begin near 11. The sample holds the highest values, similar sequences and a random draw of the others, so the mix is not that of the screen.
# B1: PhoQ; a variant is named by its letters at X, in order, P23837 (parent)
# chain: MKKLLRLFFPLSLRVRFLLATAAVVLVLSLAYGMVALIGYSVSFDKTTFRLLRGESNLFYTLAKWENNKLHVELPENIDKQSPTMTLIYDENGQLLWAQRDVPWLMKMIQPDWLKSNGFHEIEADVNDTSLLLSGDHSIQQQLQEVREDDDDAEMTHSVAVNVYPATSRMPKLTIVVVDTIPVELKSSYMVWSWFIYVLSANLLLVIPLLWVAAWWSLRPIEALAKEVRELEEHNRELLNPATTRELTSLVRNLNRLLKSERERYDKYRTTLTDLTHSLKTPLXXLQXXLRSLRSEKMSVSDAEPVMLEQISRISQQIGYYLHRASMRGGTLLSRELHPVAPLLDNLTSALNKVYQRKGVNISLDISPEISFVGEQNDFVEVMGNVLDNACKYCLEFVEISARQTDEHLYIVVEDDGPGIPLSKREVIFDRGQRVDTLRPGQGVGLAVAREITEQYEGKIVAGESMLGGARMEVIFGRQHSAPKDE
# Variants of: B1
# Experiment: enrichment ratio after two sorts for PhoP signalling (ratio (wild type AVST 3.29)); higher = more functional
# Conditions: with PhoP (E. coli)
row,Variant,enrichment ratio
1,RIWK,≤ 0.25
2,NTQW,≤ 0.25
3,QDPH,≤ 0.25
4,RWEP,≤ 0.25
5,SQTN,8.46
6,TMTN,13.4
7,KYTN,≤ 0.25
8,AMTN,27.1
9,VHTN,≤ 0.25
10,DMTN,≤ 0.25
11,WITN,≤ 0.25
12,VLTN,≤ 0.25
13,NMTN,≤ 0.25
14,GHTN,12.9
15,THTN,4.21
16,STTN,19.3
17,YVCF,0.805
18,PGGT,≤ 0.25
19,RGRC,≤ 0.25
20,FMKW,≤ 0.25
21,TWYE,≤ 0.25
22,YSAH,≤ 0.25
23,HNNM,≤ 0.25
24,QGTS,≤ 0.25
25,YTTN,≤ 0.25
26,GTTN,≤ 0.25

row,Variant,enrichment ratio
1,SPTN,≤ 0.25
2,KFTN,≤ 0.25
3,ATTN,20.6
4,SVTN,16.4
5,NETN,≤ 0.25
6,TETN,24.4
7,TCTN,22.5
8,VCTN,≤ 0.25
9,DETN,≤ 0.25
10,KCTN,≤ 0.25
11,RCRT,≤ 0.25
12,YSIQ,≤ 0.25
13,WKRH,≤ 0.25
14,LAIW,≤ 0.25
15,NWSE,≤ 0.25
16,LYIV,≤ 0.25
17,WHIR,≤ 0.25
18,YPIA,≤ 0.25
19,GPAN,≤ 0.25
20,AKTN,≤ 0.25
21,KSTN,≤ 0.25
22,AITN,22.4
23,FIQE,≤ 0.25
24,GTVS,≤ 0.25
25,GNVI,14.7
26,GIGD,≤ 0.25

row,Variant,enrichment ratio
1,GIFA,≤ 0.25
2,GTMI,≤ 0.25
3,GCVI,≤ 0.25
4,GIMI,25.7
5,GIVI,6.54
6,GYMI,≤ 0.25
7,GNMI,46.4
8,EHCK,≤ 0.25
9,DQHH,≤ 0.25
10,AQEG,≤ 0.25
11,LKYY,≤ 0.25
12,FGWK,≤ 0.25
13,SEER,≤ 0.25
14,RPGL,≤ 0.25
15,QPNH,≤ 0.25
16,QQNH,12.7
17,QENH,70.4
18,QQNS,8.87
19,QLNH,≤ 0.25
20,QQSH,≤ 0.25
21,HNFM,≤ 0.25
22,KEFR,≤ 0.25
23,THMP,≤ 0.25
24,HPVY,≤ 0.25
25,MNCR,≤ 0.25
26,RSFL,≤ 0.25

row,Variant,enrichment ratio
1,YTFQ,≤ 0.25
2,TICK,1.1
3,TIGM,21.8
4,RIQM,≤ 0.25
5,TINS,9.25
6,AIQM,≤ 0.25
7,TITM,17.6
8,TINY,≤ 0.25
9,TIQM,48.5
10,TIWM,≤ 0.25
11,TIPM,≤ 0.25
12,TIYM,2.83
13,TINM,15.1
14,PGVE,≤ 0.25
15,FAIN,0.294
16,WTRP,≤ 0.25
17,TKVF,3.68
18,ANGQ,≤ 0.25
19,SYDT,≤ 0.25
20,PICE,≤ 0.25
21,LWID,≤ 0.25
22,FPRV,≤ 0.25
23,TRYF,≤ 0.25
24,GPCS,≤ 0.25
25,NCLV,1.12
26,AACA,7.7

row,Variant,enrichment ratio
1,AANL,≤ 0.25
2,AACE,6.4
3,AACL,11.3
4,AACV,16.2
5,IACL,≤ 0.25
6,AACK,≤ 0.25
7,AACI,12.2
8,AAAI,1.63
9,KACV,≤ 0.25
10,AACS,17.3
11,ANCV,3.79
12,NQPV,≤ 0.25
13,KGDN,≤ 0.25
14,WHVG,≤ 0.25
15,HKAD,≤ 0.25
16,LHMM,≤ 0.25
17,SKQW,≤ 0.25
18,QCCL,≤ 0.25
19,LETR,≤ 0.25
20,DAMY,≤ 0.25
21,MRVV,≤ 0.25
22,ASVA,4.82
23,ASRL,≤ 0.25
24,ASTD,≤ 0.25
25,ASVY,2.98
26,ASHQ,≤ 0.25

row,Variant,enrichment ratio
1,ASVV,14.5
2,ASVK,0.907
3,ASVL,16.7
4,KSVV,≤ 0.25
5,ASVT,15.2
6,ASMQ,29.9
7,EVAW,≤ 0.25
8,DHDV,≤ 0.25
9,YAYW,≤ 0.25
10,ANRY,≤ 0.25
11,RTRT,≤ 0.25
12,WPGL,≤ 0.25
13,ASMW,5.78
14,KSAF,≤ 0.25
15,ASAF,15.1
16,ASMG,17.6
17,ASNL,4.93
18,AHAF,≤ 0.25
19,KSVG,≤ 0.25
20,ASVC,5.25
21,ASQN,≤ 0.25
22,ASMN,19.6
23,ASVG,14.7
24,ASMD,≤ 0.25
